20 compounds from PubChem BioAssay can be followed below.

Values joined by “and” are separate entries in the source; they are usually repeats but may differ in a detail not shown here. Equal entries are not always repeated. Active and inactive are the calls of the source.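 The calls were made as follows, unless noted: active = compounds whose cell count with miR-34 switched on is under 0.7 times the count with it off; inactive = the rest.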

Test [1] can be described thus: sensitizers of A549 cells to miR-34 induction, primary screen, imaging, A549 dox-inducible miR-34, nuclei and caspase counts (AID 1347080). Also: test concentration not given here. The conditions noted are these: A549 miR-34 inducible, Hoechst nuclei count, 48 h.
The nature of test [2]: survival rescue of mitochondrial mutant cells in low glucose, primary screen, MELAS cybrids, Rieske KO mouse fibroblasts, CellTiter-Glo (AID 1508586;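 active = mean z-score across replicates of 1.96 or higher in either the MELAS or the Rieske mutant cell line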;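 also: test concentration not given here; z relative to plate mean and SD of compound and empty wells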). For orientation: In ATP-based viability assays light output follows the ATP content of the culture.
The nature of test [3]: viability rescue of complex I mutant cybrids, primary screen, cell-based, galactose medium, ATP luminescence (AID 1645843;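 active = z-score of at least 1.8 in each of two replicates, scored against plate mean and spread of sample wells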;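 also: positive z means more ATP and so rescue of galactose-driven cybrid death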). The conditions noted are these: complex I mutant cybrid cells, 72 h, stronger effect = higher value.
Setting [4] is: stronger effect = lower value, cell number ratio, induced over uninduced.
[5] abbreviates: measured here: relative caspase fold change +Dox/-Dox.
[6] abbreviates: measured here: total cells with miR-34 induction, stronger effect = lower value.
Where [7] appears, read: measured here: total cells without miR-34 induction.
Setting [8] is: MELAS cybrid survival, CellTiter-Glo 48 h, stronger effect = higher value.
The mark [9] stands for this setting: Rieske KO mouse fibroblast survival, CellTiter-Glo 72 h.

On to `CC(Nc1nc(N)nc2[nH]ncc12)c1ccc(Cl)cc1` (stereo not given), for which the figures for the fold change in test [1] (setting [4]) and in test [1] (setting [5]) were 0.895 (inactive) and 1.28, respectively. In addition, the results for the cell count in test [1] (setting [6]) and in test [1] (setting [7]) were 7110 and 7940, respectively. The z-score in test [2] (setting [8]) was -0.461 (inactive); in test [2] (setting [9]), -0.503; in test [3], -0.575 (inactive).
Turning to `O=C(O)c1cc(Br)ccc1NS(=O)(=O)c1ccc(Cl)cc1`, the values for the fold change in test [1] (setting [4]) and in test [1] (setting [5]) were 0.854 (inactive) and 0.75, respectively. Moreover, the cell count in test [1] (setting [6]) turned out to be 8540; in test [1] (setting [7]), 10000. Moreover, the results for the z-score in test [2] (setting [8]), in test [2] (setting [9]) and in test [3] were -0.163 (inactive), -0.343 and 0.495 (inactive), respectively.
On to `CC(NC(CCc1ccccc1)C(=O)O)C(=O)N1CCCC1C(=O)O` (stereo not given), for which the fold change is 0.974 (inactive) and 0.933 (inactive) in test [1] (setting [4]); 2.22 and 0.554 in test [1] (setting [5]). In addition, the cell count in test [1] (setting [6]) is 9670 and 8080; in test [1] (setting [7]) it was 9920 and 8660. In addition, the z-score in test [2] (setting [8]) was 0.277 (inactive); in test [2] (setting [9]), 0.0621; in test [3] it was 0.69 (inactive).
Consider `OCC1OC(Oc2cc(O)cc(C=Cc3ccc(O)cc3)c2)C(O)C(O)C1O` (stereo not given), for which the fold change in test [1] (setting [4]) was 0.967 (inactive) and 0.947 (inactive); in test [1] (setting [5]) it was 1.94 and 0.831. Also, the cell count in test [1] (setting [6]) is 9700 and 8270; in test [1] (setting [7]), 10000 and 8720. For the same compound, the z-score in test [2] (setting [8]) was -0.124 (inactive); in test [2] (setting [9]) it was -0.651; in test [3], 0.4 (inactive).
In the case of `Cc1ccc(S(=O)(=O)NCCCOC(=O)Nc2ccncc2)cc1`, the figures for the fold change in test [1] (setting [4]) and in test [1] (setting [5]) were 0.881 (inactive) and 0.547, respectively. Moreover, the cell count was found to be 7920 in test [1] (setting [6]) and 8990 in test [1] (setting [7]). Moreover, the z-score is 0.675 (inactive) in test [2] (setting [8]), -0.0111 in test [2] (setting [9]) and -0.675 (inactive) in test [3].
For the compound `COc1cccc2c(=O)n(Cc3ccc4nonc4c3)cnc12`, the figures for the fold change in test [1] (setting [4]) and in test [1] (setting [5]) were 0.912 (inactive) and 1.93, respectively. In addition, the cell count in test [1] (setting [6]) was found to be 8180; in test [1] (setting [7]) it was 8980. Moreover, the z-score in test [2] (setting [8]) is 0.215 (inactive); in test [2] (setting [9]), -0.341; in test [3], -0.545 (inactive).
On to `CC(C)(C)C(=O)Nc1ccc2c(c1)CC(=O)N2`, for which the fold change in test [1] (setting [4]) was 0.817 (inactive); in test [1] (setting [5]) it was 1.77. Besides, the results for the cell count in test [1] (setting [6]) and in test [1] (setting [7]) were 8370 and 10200, respectively. Besides, the results for the z-score in test [2] (setting [8]), in test [2] (setting [9]) and in test [3] were 0.0898 (inactive), 0.0111 and -0.52 (inactive), respectively.
`COc1ccc(-n2cccn2)c(-c2nnc3ccccn23)c1`: the fold change is 0.89 (inactive) in test [1] (setting [4]) and 0.706 in test [1] (setting [5]). Besides, the results for the cell count in test [1] (setting [6]) and in test [1] (setting [7]) were 8500 and 9550, respectively. In addition, the z-score in test [2] (setting [8]) is -0.172 (inactive); in test [2] (setting [9]) it was -0.541; in test [3] it was -0.55 (inactive).
For `CCCCCCCCCCCCCCCC(=O)NCC(=O)O`, the fold change in test [1] (setting [4]) was 0.908 (inactive); in test [1] (setting [5]), 1.05. Moreover, the cell count in test [1] (setting [6]) turned out to be 9030; in test [1] (setting [7]), 9940. In addition, the figures for the z-score in test [2] (setting [8]), in test [2] (setting [9]) and in test [3] were -0.0953 (inactive), 0.105 and 1.27 (inactive), respectively.
In the case of `Cc1ccc2c(c1)N(Cc1nc(C(C)(C)C)no1)C(=O)CO2`, the fold change in test [1] (setting [4]) was 1.19 (inactive); in test [1] (setting [5]) it was 0.578. The values for the cell count in test [1] (setting [6]) and in test [1] (setting [7]) were 6310 and 5280, respectively. Besides, the z-score in test [2] (setting [8]) was -0.543 (inactive); in test [2] (setting [9]), -0.423; in test [3], -0.52 (inactive).
For `CCn1ncc2[nH]c(-c3c(OC(C)C)ccc4ccccc34)nc21`, the fold change was 0.906 (inactive) in test [1] (setting [4]) and 1.3 in test [1] (setting [5]). Moreover, the cell count in test [1] (setting [6]) was 7700; in test [1] (setting [7]) it was 8510. In addition, the z-score in test [2] (setting [8]) is -0.33 (inactive); in test [2] (setting [9]) it was -0.482; in test [3], 0.5 (inactive).
In the case of `Cc1csc(CNc2nccc(-c3cn(C)nc3C)n2)n1`, the fold change was 0.888 (inactive) in test [1] (setting [4]) and 0.815 in test [1] (setting [5]). Also, the cell count in test [1] (setting [6]) was determined as 8410; in test [1] (setting [7]), 9480. For the same compound, the z-score was -0.307 (inactive) in test [2] (setting [8]), 0.16 in test [2] (setting [9]) and -0.445 (inactive) in test [3].
For `CC(=O)[C@]1(O)Cc2c(O)c3c(c(O)c2C(OC2CC(N)C(O)C(C)O2)C1)C(=O)c1ccccc1C3=O` (stereo not given in full), the fold change is 0.995 (inactive) and 0.89 (inactive) in test [1] (setting [4]); 0.907 and 1.04 in test [1] (setting [5]). For the same compound, the cell count in test [1] (setting [6]) was 734 and 2090; in test [1] (setting [7]), 738 and 2350. For the same compound, the z-score in test [2] (setting [8]) was 2.4 (active); in test [2] (setting [9]), -0.525; in test [3], -1.88 (inactive).
`COc1ccc(CN(C)C(=O)Nc2nc(C)n(C)n2)c2cccnc12`: the fold change is 0.889 (inactive) in test [1] (setting [4]) and 0.916 in test [1] (setting [5]). Further, the cell count in test [1] (setting [6]) worked out at 8870; in test [1] (setting [7]), 9980. Further, the z-score was 0.16 (inactive) in test [2] (setting [8]), -0.562 in test [2] (setting [9]) and -0.55 (inactive) in test [3].
As to `CC1OC(OCC2OC(Oc3c(-c4ccc(O)c(O)c4)oc4cc(O)cc(O)c4c3=O)C(O)C(O)C2O)C(O)C(O)C1O` (stereo not given), the fold change is 0.944 (inactive) and 0.91 (inactive) in test [1] (setting [4]); 1.42 and 0.851 in test [1] (setting [5]). The cell count is 10400 and 8400 in test [1] (setting [6]); 11000 and 9230 in test [1] (setting [7]). Moreover, the figures for the z-score in test [2] (setting [8]), in test [2] (setting [9]) and in test [3] were -0.328 (inactive), -0.0914 and 0.225 (inactive), respectively.
`Cc1nn(C)cc1-c1ccnc(NCC(C)Oc2cccnc2)n1` (stereo not given): the results for the fold change in test [1] (setting [4]) and in test [1] (setting [5]) were 0.898 (inactive) and 1.28, respectively. Moreover, the cell count in test [1] (setting [6]) was 8650; in test [1] (setting [7]) it was 9640. The z-score was -0.961 (inactive) in test [2] (setting [8]), 0.57 in test [2] (setting [9]) and -0.525 (inactive) in test [3].
Turning to `O=C1CCC(CC(=O)N2CCc3[nH]nc(-c4ccc5c(c4)OCO5)c3C2)N1` (stereo not given), the fold change in test [1] (setting [4]) is 0.953 (inactive); in test [1] (setting [5]), 1.24. Further, the cell count is 9140 in test [1] (setting [6]) and 9600 in test [1] (setting [7]). Also, the z-score in test [2] (setting [8]) was -0.575 (inactive); in test [2] (setting [9]), -0.976; in test [3], -0.52 (inactive).
For the compound `Nc1cccc(-c2cccc(OCc3ccccc3)c2)n1`, the fold change in test [1] (setting [4]) is 0.803 (inactive); in test [1] (setting [5]) it was 1.74. Also, the cell count in test [1] (setting [6]) was found to be 7230; in test [1] (setting [7]), 9010. For the same compound, the z-score is -0.19 (inactive) in test [2] (setting [8]), -0.156 in test [2] (setting [9]) and -0.555 (inactive) in test [3].
As to `c1ccn2cc(CCNc3ncnc4nc[nH]c34)nc2c1`, the fold change is 0.837 (inactive) in test [1] (setting [4]) and 1.9 in test [1] (setting [5]). Moreover, the results for the cell count in test [1] (setting [6]) and in test [1] (setting [7]) were 8280 and 9890, respectively. Further, the z-score is -0.607 (inactive) in test [2] (setting [8]), -0.578 in test [2] (setting [9]) and -0.4 (inactive) in test [3].
`Cc1cc(-c2csc(Nc3ccc(C(=O)O)c(O)c3)n2)ccc1F`: the fold change in test [1] (setting [4]) is 0.849 (inactive); in test [1] (setting [5]), 0.325. For the same compound, the results for the cell count in test [1] (setting [6]) and in test [1] (setting [7]) were 8200 and 9650, respectively. The values for the z-score in test [2] (setting [8]), in test [2] (setting [9]) and in test [3] were 2.38 (active), -0.525 and 1.02 (inactive), respectively.
